Screens deposited in PubChem by National Center for Advancing Translational Sciences (NCATS).
In the library only some 10% were active in any assay of this set; here they are far more common.
HP1b chromo inh: blocks HP1-beta chromodomain binding to methylated histone tails; AlphaScreen HP1-beta / biotin-H3K9me3 peptide binding; Potency, µM (titrated, usually from 114 µM), inactives show top-dose activity change, negative = inhibition, usual class: inhibitors; hit rate 0.56% among 390,000; AID 540317; also: nearly all actives have a fitted effect of over 70% in size
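HP1-beta protein (50 nM final) preincubated 30 min at room temperature with biotinylated H3(1-18)K9me3 peptide (50 nM) in PBS pH 7.4, 0.01% Tween-20, then compound added for 30 min. AlphaScreen streptavidin donor/nickel chelate acceptor beads (10 ug/mL final), 30 min dark, luminescence read.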
BAZ2B block: BAZ2B (human) inhibition; hit rate 4.4% among 360,000; Potency, µM (titrated, usually from 114 µM), inactives show top-dose activity change, negative = inhibition, most hits filed as inhibitors; AlphaScreen BAZ2B-H3K14Ac peptide displacement; Q9UIF8; also: % is scaled to controls: 0 for no effect and ±100 for the full control effect; nearly all actives have a fitted effect of over 60% in size
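AlphaScreen luminescence quantifies BAZ2B engagement of H3K14Ac peptide; the protein and biotinylated peptide are both at 50 nM final, buffer PBS pH 7.4 with 0.01% Tween-20, all steps at room temperature.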
G9a inh: G9a (human) methyltransferase inhibition | G9a H3K9 monomethylation, AlphaScreen, 2 h | hit rate 8.8% among 350,000 | Potency, µM (series often up to 102 µM), for the others: top-dose activity, negative = inhibition, most hits filed as inhibitors | AID 504332 | Q96KQ7; also: % is scaled to controls: 0 for no effect and ±100 for the full control effect; nearly all actives have a fitted effect of over 75% in size
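Signal arises when biotinylated H3K9 peptide, once monomethylated, bridges streptavidin donor and antibody-captured acceptor beads. Enzyme at 20 nM was preincubated 15 min with test compounds; peptide 500 nM and SAM 20 uM then reacted for 2 h.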
JMJD2A Tudor: inhibitors of human JMJD2A Tudor domain; O75164; AlphaScreen JMJD2A-Tudor / H3K4me3 peptide binding; Potency, µM (series often up to 114 µM), for inactives: at the highest dose activity change, negative = inhibition, hits mostly inhibitors; hit rate 4.4% among 390,000; also: % is scaled to controls: 0 for no effect and ±100 for the full control effect; nearly all actives have a fitted effect of over 50% in size
Target sequence (O75164 whole entry, looked up, the tested form may be a part): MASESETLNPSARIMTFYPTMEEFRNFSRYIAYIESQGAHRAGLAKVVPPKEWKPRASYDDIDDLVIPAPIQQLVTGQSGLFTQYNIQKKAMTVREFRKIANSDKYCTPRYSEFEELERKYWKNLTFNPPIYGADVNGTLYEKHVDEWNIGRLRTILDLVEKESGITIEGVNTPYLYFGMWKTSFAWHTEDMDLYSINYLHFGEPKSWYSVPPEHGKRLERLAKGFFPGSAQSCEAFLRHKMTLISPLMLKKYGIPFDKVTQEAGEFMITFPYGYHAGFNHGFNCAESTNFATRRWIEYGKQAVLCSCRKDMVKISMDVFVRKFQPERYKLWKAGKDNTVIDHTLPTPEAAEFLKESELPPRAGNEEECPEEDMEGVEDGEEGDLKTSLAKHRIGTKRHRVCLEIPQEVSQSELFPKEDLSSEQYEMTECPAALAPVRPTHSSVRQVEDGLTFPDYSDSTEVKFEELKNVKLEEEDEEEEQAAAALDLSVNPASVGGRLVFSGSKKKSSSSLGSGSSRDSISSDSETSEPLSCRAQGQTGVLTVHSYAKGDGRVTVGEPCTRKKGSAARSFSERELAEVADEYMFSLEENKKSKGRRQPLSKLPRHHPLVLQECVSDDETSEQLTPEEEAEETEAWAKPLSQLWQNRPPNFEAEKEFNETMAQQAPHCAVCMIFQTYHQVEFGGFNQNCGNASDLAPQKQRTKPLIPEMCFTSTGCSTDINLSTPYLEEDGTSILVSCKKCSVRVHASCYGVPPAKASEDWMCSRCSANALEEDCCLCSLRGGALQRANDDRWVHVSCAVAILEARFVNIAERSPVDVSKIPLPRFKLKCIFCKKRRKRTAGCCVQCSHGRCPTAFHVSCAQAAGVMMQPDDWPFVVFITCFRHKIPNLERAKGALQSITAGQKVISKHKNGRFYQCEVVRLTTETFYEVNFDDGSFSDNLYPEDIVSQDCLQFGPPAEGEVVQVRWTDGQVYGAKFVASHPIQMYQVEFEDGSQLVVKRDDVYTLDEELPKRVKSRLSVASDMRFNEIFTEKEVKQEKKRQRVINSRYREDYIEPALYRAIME
GLS inhibitor: blocks human kidney-isoform glutaminase activity | GLS enzymatic activity, qHTS titration | Potency, µM (top dose mostly 45.5 µM), inactives show top-dose activity change, negative = inhibition, usual class: inhibitors | hit rate 0.21% among 410,000 | AID 624170; also: % is scaled to controls: 0 for no effect and ±100 for the full control effect
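hKGA in 45 mM KH2PO4 pH 8.2, 0.02% Tween-20 with pin-transferred compounds; 1 mM L-glutamine (stock) plus glutamate oxidase/HRP/Amplex Red coupling added. Fluorescence read initially and after 30 min at RT.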
Active calls of the source: *; u = inconclusive; x = not tested or not shown; [ ] = another dose, or the depositor's remark. Calls follow the shape of the dose curve; as a rule, active = well fitted curve in the direction sought with a large enough effect; inconclusive = small, poorly fitted or top-dose-only effect, or another doubt; inactive = no such curve, though single readings can be large; an effect the other way counts as inactive or inconclusive. Potency is read from the fitted curve at half-maximal effect.

SMILES | HP1b chromo inh | BAZ2B block | G9a inh | JMJD2A Tudor | GLS inhibitor
COc1cc2[nH]c(Cl)c([N+](=O)[O-])c2cc1OC | -18% | 56µM* | u | u | 10%
COc1cccc(C(=O)N2CCN(Cc3cc(Br)ccc3OC)CC2)c1 | u | 28µM* | 22µM* | 7.9µM* | 10%
CCOC(=O)CC(NC(=O)c1cc2cc(Br)ccc2oc1=O)c1cccc([N+](=O)[O-])c1 (stereo not given) | 6% | 3% | -12% | -20% | -5%
CN1CCN(C(=S)c2ccc(-c3cccc([N+](=O)[O-])c3)o2)CC1 | -29% | u | 40µM* | 50µM* | 6%
COc1cc2c(cc1OC)CN(C(=O)c1nn(Cc3ccccc3)c(=O)c3ccccc13)CC2 | -13% | u | 26%[12.7 µM] | u | 2%
Cn1cccc1/C=N/n1c(-c2ccco2)n[nH]c1=S | 17% | u | x | 20µM* | -14%
Cc1ccc(/C=N/Nc2cccc3cccnc23)c(O)c1 | 19% | 0% | 18µM* | u | 29%
Cc1cccc(C)c1NC(=O)CNC(=O)CNC(=O)Cc1cccc2ccccc12 | 16% | 4% | 0%[59 µM] | -14% | -7%
N=C1S/C(=C\c2ccco2)C(=O)N1c1ccc2c(c1)OCO2 | -39% | 56µM* | 45µM* | u | u
COCCNc1ncnc2ccc(-c3ccc(C(=O)N(C)C)cc3)cc12 | x | x | 16%[0.501 µM] | x | x
CCN(CC)CCCC(C)Nc1cc(/C=C/c2ccccc2Cl)nc2cc(Cl)ccc12 (stereo not given) | x | x | -16%[12.7 µM] | x | 6%
CC(C)N1C/C(=C/c2cccnc2)C(=O)/C(=C/c2cccnc2)C1 | 47% | -31% | -10%[59 µM] | -4% | 0%
O=C(O)C1Cc2c([nH]c3ccccc23)C(c2ccc3c(c2)OCO3)N1 (stereo not given) | 5% | -29% | 35µM* | u | 2%
Cc1ccc(OCC(O)CN2CCN(c3ccc(C)cc3)CC2)cc1 (stereo not given) | 17% | -31% | -17% | -24% | -3%
CC1=C(C(=O)Nc2ccccc2)C(c2ccc(Cl)cc2)n2c(s/c(=C/c3cccc(OCC(=O)O)c3)c2=O)=N1 (stereo not given) | u | 56µM* | u | u | -3%
COc1ccc(CN2C(=O)C(CC(C)C)Nc3ncnc(N4CCN(c5ccccc5)CC4)c32)cc1 (stereo not given) | -2% | u | -11%[2.33 µM] | u | 5%
CCCC(=Nc1ccccc1)C1=C(O)C(C(=O)OC)C(C)(C)CC1=O (stereo not given) | 10% | u | u | -15% | 9%
O=S(=O)(Nc1ccccc1)c1cccc2nonc12 | 11% | -37% | u | -16% | 0%
O=C(N/N=C/c1coc2ccccc2c1=O)c1ccncc1 | 53% | -14% | 16% | -8% | 21%
COC(=O)c1ccsc1NC(=O)CN1CCN(Cc2ccc3c(c2)OCO3)CC1 | 15% | -1% | -3% | -30% | 0%
C=C1CC2C3C=C(C)C4=CC(=O)CCC4(C)C3CCC2(C)[C@@]1(OC(C)=O)C(C)=O (stereo not given in full) | x | x | 18µM* | x | -16%
C#CCCc1cscc1/C=[N+](\[O-])c1ccc(C(=O)OCC)cc1 | u | -33% | 7%[0.501 µM] | 50µM* | u
Cn1c(=O)c2[nH]c(SCC(=O)c3ccc(F)cc3)nc2n(C)c1=O | 25% | -3% | u | -8% | 1%
CCc1sc(C(=O)Nc2nc(-c3ccccn3)cs2)cc1C | -7% | x | x | 79µM* | 10%
COc1cc(CN2CCc3ccccc3C2)ccc1O | u | 50µM* | 14µM* | 20µM* | 22%
SMILES | HP1b chromo inh | BAZ2B block | G9a inh | JMJD2A Tudor | GLS inhibitor
COc1ccc(COc2cc(-c3cccc(OC)c3)nc3ccc(NC(=O)c4cccnc4)cc23)cc1 | -8% | -35% | 50µM* | u | 4%
C=CCSc1nc2c(c(=O)[nH]c(=O)n2C)n1Cc1ccc(C)cc1 | -6% | 1% | 14µM* | -19% | 8%
COc1cccc(/C=N/NC(=O)C(=O)N2CCCCCC2)c1O | 43% | 79µM* | x | 79µM* | 16%
Cc1ccc(-n2c(C)cc(C(=O)COc3c(CO)cc(F)cc3CO)c2C)cc1C | u | u | -15%[59 µM] | u | 9%
Fc1ccc(Cc2cn3cc(-c4ccc(F)cc4)nc3s2)cc1 | 21% | -3% | 11%[59 µM] | -7% | 1%
O=C(N/N=C/c1coc2ccccc2c1=O)c1cc(Br)c(O)c(Br)c1 | 23% | -39% | 50µM* | -33% | -24%
O=C1C(=O)N(Cc2cccnc2)C(c2cccc([N+](=O)[O-])c2)/C1=C(\O)c1ccc2c(c1)OCCO2 (stereo not given) | 43% | -23% | u | 56µM* | 4%
